Measured values: PubChem BioAssay (NCI)
About 79,000 compounds went through this panel and 15% of them were active in at least one assay; those are over-represented in the sample as a whole. Cut-off read from the data, not from the text of the source: active = growth inhibition above about 70%; inactive = the rest.

Key:
[1] = NCI Yeast Anticancer Drug Screen. Data for the rad50 strain (AID 155);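 note: 0% = growth of vehicle-only cultures of the same strain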; details: S. cerevisiae rad50 strain growth inhibition, active compounds read high; at 50.0 µM unless noted
Summary of the method: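 Readout: growth inhibition relative to vehicle-treated cultures. Compound exposure was carried out in a genetically defined yeast strain deficient in DNA damage repair.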

[2] = NCI Yeast Anticancer Drug Screen. Data for the mec2-1 strain (AID 157); details: S. cerevisiae mec2-1 strain, active compounds read high; at 50.0 µM unless noted
Summary of the method: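 Vehicle-treated cultures served as reference for growth inhibition of compound-exposed mec2-1 yeast.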

[3] = NCI Yeast Anticancer Drug Screen. Data for the sgs1 mgt1 strain (AID 161);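 note: 0% = growth of cultures given vehicle only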; details: S. cerevisiae sgs1 mgt1 strain, active compounds read high; at 50.0 µM unless noted
Summary of the method: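 Genetically altered yeast, compound exposure, growth inhibition relative to vehicle.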

[4] = NCI Yeast Anticancer Drug Screen. Data for the cln2 rad14 strain (AID 165);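 note: 0% = growth equal to vehicle treated cultures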; details: S. cerevisiae cln2 rad14 strain, active compounds read high; at 50.0 µM unless noted
Summary of the method: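 Each compound was tested on cln2 rad14 yeast. Inhibition of growth was calculated against vehicle-exposed controls.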

[5] = NCI Yeast Anticancer Drug Screen. Data for the bub3 strain (AID 167); details: S. cerevisiae bub3 mutant strain, active compounds read high; at 50.0 µM unless noted
Summary of the method: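 Readout: yeast growth inhibition, expressed relative to vehicle-only wells. The test organism is a mutant strain from a panel with lesions in DNA repair or checkpoint genes.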

[6] = NCI Yeast Anticancer Drug Screen. Data for the mlh1 rad18 strain (AID 175); details: S. cerevisiae mlh1 rad18 strain growth inhibition, active compounds read high; at 50.0 µM unless noted
Summary of the method: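 Vehicle-treated cultures served as the reference for growth inhibition in a yeast strain carrying DNA damage repair alterations exposed to each compound.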

Measured: growth inhibition

CCCC(C)C(=O)OC(CC)CC (stereo not given)
inactive: [1] 31.4% | [2] 1.55% | [3] 13.1% | [4] -18.2% | [5] 5.65% | [6] 11.4%

O=[N+]([O-])c1ccc(S/N=C\c2ccccc2)c([N+](=O)[O-])c1
inactive: [1] -9.95% | [2] 13.7% | [3] 0.25% | [4] 14.6% | [5] 7.2% | [6] 8.55%

CN1C(=O)n2c(nc3ccccc32)C(Cl)(Cl)C1=O
inactive: [1] 13.8% | [2] 10.3% | [3] 3.25% | [4] 20.4% | [5] 34.7% | [6] 42%

O=C1c2ccc3c4ccccc4n(-c4ccccc4)c3c2C(=O)N1c1ccc(Cl)cc1
inactive: [1] -11.8% | [2] -2.95% | [3] -26.2% | [4] 24.9% | [5] -18.4% | [6] -7.05%

CC(=O)OC(CCC1CO1)OC(C)=O (stereo not given)
inactive: [1] 0.65% | [2] 11.6% | [3] -0.2% | [4] -7.65% | [5] 15.2% | [6] -0.1%

COc1cc2cnc3c4cc(OC(C)C)c(OC)cc4ccc3c2cc1OC
inactive: [1] -10% | [2] -15.3% | [3] -20.1% | [4] 5.75% | [5] -5.3% | [6] -29.4%

CCOC(=O)C(=O)/C(=C/N1C(=O)CC(=O)NC1=S)C(=O)OCC
inactive: [1] -19.6% | [2] -47.2% | [3] -25% | [4] -13.9% | [5] -34.9% | [6] -10.6%

O=C(O)c1ccc(Cl)o1
inactive: [1] 7.7% | [2] -3.6% | [3] -23.1% | [4] -1.05% | [5] 10.1% | [6] 5.6%

CC1(C)CC(=O)C=C(n2ccccc2=O)C1
inactive: [1] 2.7% | [2] -5.3% | [3] 0.15% | [4] 7.5% | [5] -19.8% | [6] -1.8%

C=C(C)CC(=O)O.CC(=O)[CH-]C(C)=O.CC(=O)[CH-]C(C)=O.CC(=O)[CH-]C(C)=O.[Zn+2].[Zn]
inactive: [1] 30.2% | [2] 10.8% | [3] 16.2% | [4] 6.8% | [5] -0.85% | [6] 21.1%

Nn1c(N=Nc2c(O)[nH]c3ccccc23)n[nH]c1=S
inactive: [1] 45.9% | [2] 5.5% | [3] 57% | [4] 15.9% | [5] 6.35% | [6] 23.9%

C=C1OC(n2cnc3c(=N)n(O)cnc32)C2OC(C)(C)OC12 (stereo not given)
inactive: [1] -3.6% | [2] 4.75% | [3] 13.2% | [4] -16.4% | [5] 1.9% | [6] -16.5%

COc1ccc(C2=Nc3ccccc3N=C(SC)C2)cc1
inactive: [1] 42.2% | [2] -5.3% | [3] 51.1% | [4] 6.75% | [5] 53.7% | [6] 32.5%

NC(=O)NN(Cc1ccc2c(c1)OCO2)N=O
inactive: [1] -7.25% | [2] -6% | [3] -5.55% | [4] -16.6% | [5] 16.2% | [6] 1.9%

CC(=O)c1cc([N+](=O)[O-])ccc1OCC(=O)O
inactive: [1] 5.95% | [2] 4.85% | [3] 3.75% | [4] 1.85% | [5] 9.85% | [6] 9.6%

CCOC(=O)C(Cc1ccc(Cl)cc1)(NC(C)=O)C(=O)OCC
inactive: [1] -1.25% | [2] -13.6% | [3] -4.25% | [4] -23.9% | [5] 14.4% | [6] -10.4%

CN(C)C=Nc1ccc2c3c(cccc13)-c1ccccc1-2
inactive: [1] -2.9% | [2] -24.1% | [3] 47.5% | [4] -0.35% | [5] 51.1% | [6] 41%

Cc1ccc([N+](=O)[O-])cc1NS(=O)(=O)c1cc(Cl)c(Cl)cc1Cl
inactive: [1] 19.8% | [2] 36.6% | [3] 49.2% | [4] -8.5% | [5] 1.2% | [6] 61.2%

O=C(NC1CCCCC1)/C(=C\c1ccccc1)NC(=O)c1ccccc1
inactive: [1] -26.8% | [2] -48.4% | [3] -28.6% | [4] 0.05% | [5] -6.8% | [6] -27.4%

CC(O)CNC(=O)C(C)(C)O (stereo not given)
inactive: [1] 36% | [2] 13.6% | [3] 20.7% | [4] 9.65% | [5] 21.8% | [6] 18.9%
